In ChEMBL document CHEMBL2218924, “A broad activity screen in support of a chemogenomic map for kinase signalling research and drug discovery” (Biochem J, 2013):

Columns and labels:
[1] = molecular target: T1, Serine/threonine-protein kinase 17A (Homo sapiens) (UniProt Q9UEE5); conditions: at 1 µM
T1 sequence (whole entry): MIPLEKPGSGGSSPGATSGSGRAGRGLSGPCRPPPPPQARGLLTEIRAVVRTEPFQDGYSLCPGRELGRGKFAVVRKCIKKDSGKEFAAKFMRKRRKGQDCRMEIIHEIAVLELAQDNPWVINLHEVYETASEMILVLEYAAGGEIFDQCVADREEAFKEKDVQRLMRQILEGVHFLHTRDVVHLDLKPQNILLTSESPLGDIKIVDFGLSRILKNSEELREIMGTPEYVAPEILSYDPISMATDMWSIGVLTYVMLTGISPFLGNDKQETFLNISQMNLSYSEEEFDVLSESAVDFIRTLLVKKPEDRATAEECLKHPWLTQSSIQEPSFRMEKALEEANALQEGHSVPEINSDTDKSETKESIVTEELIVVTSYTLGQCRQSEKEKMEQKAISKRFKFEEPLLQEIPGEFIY

[2] = molecular target: T1, Serine/threonine-protein kinase 17A (Homo sapiens); conditions: at 10 µM
[3] = molecular target: T2, Dual specificity tyrosine-phosphorylation-regulated kinase 2 (Homo sapiens) (UniProt Q92630); conditions: at 1 µM
T2 sequence (whole entry): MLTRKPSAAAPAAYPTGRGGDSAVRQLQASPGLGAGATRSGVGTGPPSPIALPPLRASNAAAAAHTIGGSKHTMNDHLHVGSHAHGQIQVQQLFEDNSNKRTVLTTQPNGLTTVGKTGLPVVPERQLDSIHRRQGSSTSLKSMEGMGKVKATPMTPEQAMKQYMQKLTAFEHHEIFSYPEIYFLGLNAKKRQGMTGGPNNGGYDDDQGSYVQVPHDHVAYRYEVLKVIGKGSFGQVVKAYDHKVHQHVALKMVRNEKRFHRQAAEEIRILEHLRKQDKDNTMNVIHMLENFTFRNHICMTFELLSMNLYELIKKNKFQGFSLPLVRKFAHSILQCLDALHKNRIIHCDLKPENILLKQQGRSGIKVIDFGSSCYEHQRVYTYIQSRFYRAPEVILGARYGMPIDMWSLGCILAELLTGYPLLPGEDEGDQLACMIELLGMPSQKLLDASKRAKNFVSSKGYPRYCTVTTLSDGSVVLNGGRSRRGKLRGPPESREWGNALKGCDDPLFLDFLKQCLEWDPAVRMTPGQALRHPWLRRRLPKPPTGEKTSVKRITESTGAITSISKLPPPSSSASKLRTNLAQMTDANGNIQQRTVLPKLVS

[4] = molecular target: T2, Dual specificity tyrosine-phosphorylation-regulated kinase 2 (Homo sapiens); conditions: at 10 µM
[5] = molecular target: T3, Ephrin type-A receptor 1 (Homo sapiens) (UniProt P21709); conditions: at 1 µM
T3 sequence (whole entry): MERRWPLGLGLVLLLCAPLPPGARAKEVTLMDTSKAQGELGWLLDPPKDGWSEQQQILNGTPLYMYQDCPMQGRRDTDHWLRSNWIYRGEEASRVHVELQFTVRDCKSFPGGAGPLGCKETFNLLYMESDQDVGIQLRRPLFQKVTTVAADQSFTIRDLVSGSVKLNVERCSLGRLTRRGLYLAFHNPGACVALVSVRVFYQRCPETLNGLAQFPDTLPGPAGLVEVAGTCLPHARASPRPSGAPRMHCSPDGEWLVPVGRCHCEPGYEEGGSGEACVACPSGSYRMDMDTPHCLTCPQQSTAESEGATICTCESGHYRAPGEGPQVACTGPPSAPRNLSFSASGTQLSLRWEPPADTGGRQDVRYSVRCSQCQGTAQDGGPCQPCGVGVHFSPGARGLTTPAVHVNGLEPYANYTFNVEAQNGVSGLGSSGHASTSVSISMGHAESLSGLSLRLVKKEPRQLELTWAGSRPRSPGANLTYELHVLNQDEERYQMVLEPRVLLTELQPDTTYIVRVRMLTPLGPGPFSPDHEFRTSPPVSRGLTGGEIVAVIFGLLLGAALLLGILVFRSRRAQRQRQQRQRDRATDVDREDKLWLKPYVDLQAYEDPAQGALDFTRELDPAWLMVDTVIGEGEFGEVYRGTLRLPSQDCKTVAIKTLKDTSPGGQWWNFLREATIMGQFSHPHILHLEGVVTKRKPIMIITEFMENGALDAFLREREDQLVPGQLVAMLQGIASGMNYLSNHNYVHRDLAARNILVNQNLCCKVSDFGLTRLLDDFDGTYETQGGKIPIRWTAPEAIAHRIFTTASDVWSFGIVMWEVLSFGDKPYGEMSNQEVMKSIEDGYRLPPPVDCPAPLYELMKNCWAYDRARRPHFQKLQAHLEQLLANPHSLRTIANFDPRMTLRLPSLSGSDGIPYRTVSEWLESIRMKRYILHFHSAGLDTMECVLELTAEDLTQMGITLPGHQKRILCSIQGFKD

[6] = molecular target: T3, Ephrin type-A receptor 1 (Homo sapiens); conditions: at 10 µM
[7] = molecular target: Ephrin type-A receptor 2 (Homo sapiens) (UniProt P29317); conditions: at 1 µM
[8] = molecular target: Ephrin type-A receptor 2 (Homo sapiens) (UniProt P29317); conditions: at 10 µM
[9] = molecular target: T4, Ephrin type-A receptor 3 (Homo sapiens) (UniProt P29320); conditions: at 1 µM
T4 sequence (whole entry): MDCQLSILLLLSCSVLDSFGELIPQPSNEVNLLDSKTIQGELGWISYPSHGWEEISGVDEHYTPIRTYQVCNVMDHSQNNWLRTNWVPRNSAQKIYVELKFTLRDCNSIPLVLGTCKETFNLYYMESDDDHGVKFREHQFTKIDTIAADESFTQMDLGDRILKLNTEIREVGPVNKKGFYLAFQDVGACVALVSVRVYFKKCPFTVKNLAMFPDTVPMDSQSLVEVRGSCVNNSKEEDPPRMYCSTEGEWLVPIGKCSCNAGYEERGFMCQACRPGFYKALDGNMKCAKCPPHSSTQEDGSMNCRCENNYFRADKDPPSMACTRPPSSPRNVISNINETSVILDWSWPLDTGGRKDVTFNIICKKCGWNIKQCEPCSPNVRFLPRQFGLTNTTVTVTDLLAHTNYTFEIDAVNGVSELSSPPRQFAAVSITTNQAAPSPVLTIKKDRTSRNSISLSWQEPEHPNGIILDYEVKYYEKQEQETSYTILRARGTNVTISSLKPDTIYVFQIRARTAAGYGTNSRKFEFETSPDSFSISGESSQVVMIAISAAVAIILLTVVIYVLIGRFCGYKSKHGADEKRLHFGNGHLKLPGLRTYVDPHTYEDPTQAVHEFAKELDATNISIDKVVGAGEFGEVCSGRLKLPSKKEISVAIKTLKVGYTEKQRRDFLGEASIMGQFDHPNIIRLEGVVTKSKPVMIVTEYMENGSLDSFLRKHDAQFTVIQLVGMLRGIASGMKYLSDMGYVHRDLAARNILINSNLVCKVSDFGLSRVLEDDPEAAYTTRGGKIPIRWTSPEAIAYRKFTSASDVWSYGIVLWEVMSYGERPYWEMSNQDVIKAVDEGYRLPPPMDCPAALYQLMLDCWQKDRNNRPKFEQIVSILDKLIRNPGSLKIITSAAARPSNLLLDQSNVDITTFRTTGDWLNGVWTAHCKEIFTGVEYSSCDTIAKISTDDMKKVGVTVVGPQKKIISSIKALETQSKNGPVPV

[10] = molecular target: T4, Ephrin type-A receptor 3 (Homo sapiens); conditions: at 10 µM
[11] = molecular target: Ephrin type-A receptor 4 (Homo sapiens) (UniProt P54764); conditions: at 1 µM
[12] = molecular target: Ephrin type-A receptor 4 (Homo sapiens) (UniProt P54764); conditions: at 10 µM
[13] = molecular target: Ephrin type-A receptor 5 (Homo sapiens) (UniProt P54756); conditions: at 1 µM
[14] = molecular target: Ephrin type-A receptor 5 (Homo sapiens) (UniProt P54756); conditions: at 10 µM
[15] = molecular target: Ephrin type-A receptor 7 (Homo sapiens) (UniProt Q15375); conditions: at 1 µM
[16] = molecular target: Ephrin type-A receptor 7 (Homo sapiens) (UniProt Q15375); conditions: at 10 µM
[17] = molecular target: T5, Ephrin type-A receptor 8 (Homo sapiens) (UniProt P29322); conditions: at 1 µM
T5 sequence (whole entry): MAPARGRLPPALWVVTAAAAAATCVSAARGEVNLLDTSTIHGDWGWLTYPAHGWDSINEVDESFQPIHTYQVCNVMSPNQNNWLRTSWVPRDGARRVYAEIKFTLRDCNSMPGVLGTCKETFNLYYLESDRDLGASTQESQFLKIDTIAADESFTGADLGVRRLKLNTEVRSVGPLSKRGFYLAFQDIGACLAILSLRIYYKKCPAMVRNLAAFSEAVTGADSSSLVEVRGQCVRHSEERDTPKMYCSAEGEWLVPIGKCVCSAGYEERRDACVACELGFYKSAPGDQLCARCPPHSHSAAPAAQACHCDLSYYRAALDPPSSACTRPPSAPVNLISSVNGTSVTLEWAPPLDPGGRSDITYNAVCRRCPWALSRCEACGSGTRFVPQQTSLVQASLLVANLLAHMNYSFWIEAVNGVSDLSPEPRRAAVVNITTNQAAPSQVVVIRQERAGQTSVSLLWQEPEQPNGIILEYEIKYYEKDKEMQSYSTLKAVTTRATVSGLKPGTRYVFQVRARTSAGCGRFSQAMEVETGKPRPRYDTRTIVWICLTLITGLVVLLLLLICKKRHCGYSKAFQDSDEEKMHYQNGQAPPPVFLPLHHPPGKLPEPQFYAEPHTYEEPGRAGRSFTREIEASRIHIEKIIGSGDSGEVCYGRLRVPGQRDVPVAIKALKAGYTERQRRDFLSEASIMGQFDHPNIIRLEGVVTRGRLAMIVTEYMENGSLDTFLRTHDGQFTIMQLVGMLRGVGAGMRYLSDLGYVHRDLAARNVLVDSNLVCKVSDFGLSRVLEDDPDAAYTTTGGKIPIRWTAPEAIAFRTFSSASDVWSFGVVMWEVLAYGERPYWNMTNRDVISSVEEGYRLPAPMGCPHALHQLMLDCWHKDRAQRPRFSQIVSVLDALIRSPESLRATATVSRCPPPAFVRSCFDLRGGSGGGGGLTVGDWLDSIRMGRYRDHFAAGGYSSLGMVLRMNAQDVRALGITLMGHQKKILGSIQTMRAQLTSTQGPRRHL

[18] = molecular target: T5, Ephrin type-A receptor 8 (Homo sapiens); conditions: at 10 µM
[19] = molecular target: T6, Ephrin type-B receptor 1 (Homo sapiens) (UniProt P54762); conditions: at 1 µM
T6 sequence (whole entry): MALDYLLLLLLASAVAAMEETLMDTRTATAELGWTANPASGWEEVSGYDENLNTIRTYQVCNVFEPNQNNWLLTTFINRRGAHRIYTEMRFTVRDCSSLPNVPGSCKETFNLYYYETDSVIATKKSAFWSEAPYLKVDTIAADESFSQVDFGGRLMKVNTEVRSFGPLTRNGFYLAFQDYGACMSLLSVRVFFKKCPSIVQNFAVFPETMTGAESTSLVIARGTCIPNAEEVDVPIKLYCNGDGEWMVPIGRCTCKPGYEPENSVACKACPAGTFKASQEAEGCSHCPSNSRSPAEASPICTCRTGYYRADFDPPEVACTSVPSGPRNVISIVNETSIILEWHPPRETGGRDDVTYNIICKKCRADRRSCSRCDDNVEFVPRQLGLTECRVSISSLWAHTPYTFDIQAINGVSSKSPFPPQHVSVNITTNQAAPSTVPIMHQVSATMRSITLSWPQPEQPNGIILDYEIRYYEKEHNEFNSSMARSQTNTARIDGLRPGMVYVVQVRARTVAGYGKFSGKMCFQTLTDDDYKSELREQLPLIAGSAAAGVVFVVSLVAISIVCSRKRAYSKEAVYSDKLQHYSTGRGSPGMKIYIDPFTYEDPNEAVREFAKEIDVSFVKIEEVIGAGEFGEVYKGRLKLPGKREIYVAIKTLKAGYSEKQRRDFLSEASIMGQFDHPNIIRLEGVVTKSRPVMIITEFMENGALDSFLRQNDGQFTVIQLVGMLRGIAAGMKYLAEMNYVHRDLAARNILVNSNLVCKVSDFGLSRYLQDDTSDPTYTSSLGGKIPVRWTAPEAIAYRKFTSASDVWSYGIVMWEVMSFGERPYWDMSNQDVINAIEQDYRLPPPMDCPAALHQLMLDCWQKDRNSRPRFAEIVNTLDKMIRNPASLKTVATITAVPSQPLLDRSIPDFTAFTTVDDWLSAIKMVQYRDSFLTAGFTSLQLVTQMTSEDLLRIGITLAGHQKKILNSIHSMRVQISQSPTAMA

Chain of Ephrin type-A receptor 4 (Homo sapiens) (P54764 whole entry): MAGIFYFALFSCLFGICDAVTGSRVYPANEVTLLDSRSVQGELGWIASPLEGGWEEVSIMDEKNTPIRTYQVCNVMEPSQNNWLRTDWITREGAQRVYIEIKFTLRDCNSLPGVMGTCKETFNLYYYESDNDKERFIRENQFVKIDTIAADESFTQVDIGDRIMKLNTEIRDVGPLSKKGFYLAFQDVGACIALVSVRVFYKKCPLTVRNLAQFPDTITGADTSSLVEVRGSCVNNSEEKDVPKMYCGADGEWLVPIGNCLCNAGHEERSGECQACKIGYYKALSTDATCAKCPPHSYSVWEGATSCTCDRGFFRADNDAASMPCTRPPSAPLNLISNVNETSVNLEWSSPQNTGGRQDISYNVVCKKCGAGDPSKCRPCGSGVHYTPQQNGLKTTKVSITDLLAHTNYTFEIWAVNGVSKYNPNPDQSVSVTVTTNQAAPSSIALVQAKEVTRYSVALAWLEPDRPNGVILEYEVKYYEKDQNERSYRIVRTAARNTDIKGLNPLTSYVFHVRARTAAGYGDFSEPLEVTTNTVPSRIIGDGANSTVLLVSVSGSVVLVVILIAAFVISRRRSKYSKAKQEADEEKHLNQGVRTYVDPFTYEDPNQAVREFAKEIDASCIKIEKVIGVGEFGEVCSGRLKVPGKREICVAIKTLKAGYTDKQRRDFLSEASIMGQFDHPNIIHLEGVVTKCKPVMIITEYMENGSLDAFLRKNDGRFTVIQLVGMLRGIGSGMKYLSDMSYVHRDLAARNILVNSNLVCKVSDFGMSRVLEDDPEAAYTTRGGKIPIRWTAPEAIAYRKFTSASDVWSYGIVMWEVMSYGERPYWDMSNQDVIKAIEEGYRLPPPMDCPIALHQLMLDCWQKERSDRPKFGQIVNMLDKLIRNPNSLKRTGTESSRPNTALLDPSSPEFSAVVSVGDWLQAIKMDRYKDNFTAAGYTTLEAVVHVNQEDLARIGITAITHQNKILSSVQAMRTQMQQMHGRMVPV
Chain of Ephrin type-A receptor 2 (Homo sapiens) (P29317 whole entry): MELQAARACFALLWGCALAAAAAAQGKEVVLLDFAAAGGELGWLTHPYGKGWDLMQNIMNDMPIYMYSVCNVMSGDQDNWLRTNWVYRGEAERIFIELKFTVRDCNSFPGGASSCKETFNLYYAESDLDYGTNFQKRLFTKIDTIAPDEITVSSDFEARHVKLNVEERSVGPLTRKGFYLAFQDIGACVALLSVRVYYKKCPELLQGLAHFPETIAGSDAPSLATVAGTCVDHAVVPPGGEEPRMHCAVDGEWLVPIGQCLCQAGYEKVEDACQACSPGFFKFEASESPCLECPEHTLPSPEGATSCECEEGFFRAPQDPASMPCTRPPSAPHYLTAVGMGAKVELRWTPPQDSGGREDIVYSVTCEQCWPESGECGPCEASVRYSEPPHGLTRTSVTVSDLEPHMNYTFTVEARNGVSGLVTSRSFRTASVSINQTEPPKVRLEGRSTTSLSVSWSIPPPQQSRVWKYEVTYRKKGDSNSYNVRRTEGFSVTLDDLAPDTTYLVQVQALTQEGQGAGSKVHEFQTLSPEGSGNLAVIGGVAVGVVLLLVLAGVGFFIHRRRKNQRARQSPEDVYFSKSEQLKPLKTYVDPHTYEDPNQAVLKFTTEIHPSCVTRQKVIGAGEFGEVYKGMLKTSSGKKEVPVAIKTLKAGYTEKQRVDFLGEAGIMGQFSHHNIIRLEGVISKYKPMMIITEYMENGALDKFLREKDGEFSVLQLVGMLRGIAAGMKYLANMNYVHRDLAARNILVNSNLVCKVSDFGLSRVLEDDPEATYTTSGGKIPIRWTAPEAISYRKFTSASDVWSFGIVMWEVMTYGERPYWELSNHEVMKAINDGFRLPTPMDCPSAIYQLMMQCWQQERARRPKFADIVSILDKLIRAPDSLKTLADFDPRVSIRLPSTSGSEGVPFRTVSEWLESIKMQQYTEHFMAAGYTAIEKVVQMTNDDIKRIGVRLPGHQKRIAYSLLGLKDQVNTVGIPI
Chain of Ephrin type-A receptor 5 (Homo sapiens) (P54756 whole entry): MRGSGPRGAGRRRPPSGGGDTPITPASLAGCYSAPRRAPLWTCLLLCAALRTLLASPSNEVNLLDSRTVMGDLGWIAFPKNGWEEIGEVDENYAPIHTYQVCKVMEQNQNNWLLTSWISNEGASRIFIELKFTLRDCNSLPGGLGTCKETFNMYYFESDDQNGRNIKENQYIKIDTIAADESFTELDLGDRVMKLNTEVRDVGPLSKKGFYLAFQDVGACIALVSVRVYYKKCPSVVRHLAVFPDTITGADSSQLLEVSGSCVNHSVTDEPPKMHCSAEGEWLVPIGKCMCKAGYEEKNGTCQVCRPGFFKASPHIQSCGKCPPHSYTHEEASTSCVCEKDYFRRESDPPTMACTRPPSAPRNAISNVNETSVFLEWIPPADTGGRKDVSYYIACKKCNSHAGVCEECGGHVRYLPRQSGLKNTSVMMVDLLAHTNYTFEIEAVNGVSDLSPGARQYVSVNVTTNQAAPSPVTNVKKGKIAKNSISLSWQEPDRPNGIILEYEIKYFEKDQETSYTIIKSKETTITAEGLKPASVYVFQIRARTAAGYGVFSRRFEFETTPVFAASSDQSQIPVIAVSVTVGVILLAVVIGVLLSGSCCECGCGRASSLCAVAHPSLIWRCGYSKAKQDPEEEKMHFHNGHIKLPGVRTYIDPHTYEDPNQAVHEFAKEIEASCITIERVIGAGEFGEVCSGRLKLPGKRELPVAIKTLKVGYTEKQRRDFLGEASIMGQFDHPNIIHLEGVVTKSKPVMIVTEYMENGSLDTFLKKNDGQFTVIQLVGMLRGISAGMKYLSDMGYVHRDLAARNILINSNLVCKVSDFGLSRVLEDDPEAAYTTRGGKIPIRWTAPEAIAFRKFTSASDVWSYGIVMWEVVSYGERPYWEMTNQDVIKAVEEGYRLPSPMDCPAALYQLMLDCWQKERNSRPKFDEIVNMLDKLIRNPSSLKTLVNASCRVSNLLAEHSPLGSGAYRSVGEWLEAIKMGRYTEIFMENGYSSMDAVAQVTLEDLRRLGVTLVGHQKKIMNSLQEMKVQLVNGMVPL
Chain of Ephrin type-A receptor 7 (Homo sapiens) (Q15375 28-998 limits assumed): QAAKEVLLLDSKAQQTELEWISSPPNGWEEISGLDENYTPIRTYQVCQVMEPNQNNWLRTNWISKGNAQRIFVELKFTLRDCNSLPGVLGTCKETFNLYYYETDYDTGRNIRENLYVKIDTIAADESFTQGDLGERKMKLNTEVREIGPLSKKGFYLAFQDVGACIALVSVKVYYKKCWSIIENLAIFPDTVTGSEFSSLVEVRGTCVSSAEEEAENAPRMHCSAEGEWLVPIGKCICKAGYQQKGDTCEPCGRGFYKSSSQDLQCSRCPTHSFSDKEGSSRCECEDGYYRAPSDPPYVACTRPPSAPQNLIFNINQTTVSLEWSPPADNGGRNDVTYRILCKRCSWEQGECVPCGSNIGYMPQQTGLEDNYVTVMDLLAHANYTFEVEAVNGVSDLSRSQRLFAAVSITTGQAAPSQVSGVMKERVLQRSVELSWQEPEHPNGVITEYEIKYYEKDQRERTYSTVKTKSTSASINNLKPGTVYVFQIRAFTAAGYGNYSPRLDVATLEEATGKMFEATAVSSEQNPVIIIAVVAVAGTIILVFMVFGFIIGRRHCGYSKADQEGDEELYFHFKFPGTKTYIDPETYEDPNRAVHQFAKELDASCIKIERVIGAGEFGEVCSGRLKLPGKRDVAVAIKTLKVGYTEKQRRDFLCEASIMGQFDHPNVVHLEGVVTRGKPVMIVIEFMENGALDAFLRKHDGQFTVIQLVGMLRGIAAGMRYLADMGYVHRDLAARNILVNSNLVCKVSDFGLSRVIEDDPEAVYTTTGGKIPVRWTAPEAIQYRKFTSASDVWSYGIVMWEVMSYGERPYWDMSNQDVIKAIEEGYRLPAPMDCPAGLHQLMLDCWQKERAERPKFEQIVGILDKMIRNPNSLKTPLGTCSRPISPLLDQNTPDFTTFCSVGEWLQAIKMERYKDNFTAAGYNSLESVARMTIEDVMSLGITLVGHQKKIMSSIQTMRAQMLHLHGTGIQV

O=C1Nc2ccc3ncsc3c2/C1=C/c1c[nH]cn1
residual activity [1]: 1%
residual activity [2]: 1%
residual activity [3]: 1%
residual activity [4]: -5%
residual activity [5]: 58%
residual activity [6]: 24%
residual activity [7]: 77%
residual activity [8]: 31%
residual activity [9]: 82%
residual activity [10]: 28%
residual activity [11]: 102%
residual activity [12]: 68%
residual activity [13]: 89%
residual activity [14]: 42%
residual activity [15]: 77%
residual activity [16]: 17%
residual activity [17]: 95%
residual activity [18]: 72%
residual activity [19]: 60%

COc1cc2ncnc(Nc3ccc(OCc4ccccc4)cc3)c2cc1OC
residual activity [1]: 116%
residual activity [2]: 95%
residual activity [3]: 102%
residual activity [4]: 94%
residual activity [5]: 94%
residual activity [6]: 104%
residual activity [7]: 125%
residual activity [8]: 108%
residual activity [9]: 115%
residual activity [10]: 113%
residual activity [11]: 118%
residual activity [12]: 93%
residual activity [13]: 116%
residual activity [14]: 104%
residual activity [15]: 109%
residual activity [16]: 90%
residual activity [17]: 118%
residual activity [18]: 101%
residual activity [19]: 94%

CC(C)[C@H](CO)Nc1nc(Nc2cccc(Cl)c2)c2ncn(C(C)C)c2n1
residual activity [1]: 116%
residual activity [2]: 92%
residual activity [3]: 99%
residual activity [4]: 86%
residual activity [5]: 69%
residual activity [6]: 14%
residual activity [7]: 69%
residual activity [8]: 27%
residual activity [9]: 86%
residual activity [10]: 31%
residual activity [11]: 95%
residual activity [12]: 47%
residual activity [13]: 83%
residual activity [14]: 14%
residual activity [15]: 76%
residual activity [16]: 28%
residual activity [17]: 85%
residual activity [18]: 46%
residual activity [19]: 63%
